# BAZ2B block – blocks human BAZ2B. Q9UIF8. AlphaScreen BAZ2B-H3K14Ac peptide displacement. Potency, µM (highest dose often 114 µM), inactives show top-dose activity change, negative = inhibition, actives largely listed as inhibitors. 360,000 tested, 4.4% active. AID 504333; note: % is set by controls: 0 for no effect and ±100 for the full control effect; nearly all actives have a fitted effect of over 60% in size
#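 In this displacement format the biotinylated H3(5-23) peptide acetylated at Lys14 serves as ligand at 50 nM, with BAZ2B at 50 nM in PBS pH 7.4 containing 0.01% Tween-20. Donor and acceptor beads are 10 ug/mL final.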
# G9a inh – G9a (human) methyltransferase inhibition | Q96KQ7 | G9a H3K9 monomethylation, AlphaScreen, 2 h | AID 504332 | 350,000 tested, 8.8% active | Potency, µM (titrated, usually from 102 µM), without a hit: at the top dose activity, negative = inhibition, usual class: inhibitors; note: % is set by controls: 0 for no effect and ±100 for the full control effect; nearly all actives have a fitted effect of over 75% in size
# Target sequence (Q96KQ7 913-1193 limits assumed): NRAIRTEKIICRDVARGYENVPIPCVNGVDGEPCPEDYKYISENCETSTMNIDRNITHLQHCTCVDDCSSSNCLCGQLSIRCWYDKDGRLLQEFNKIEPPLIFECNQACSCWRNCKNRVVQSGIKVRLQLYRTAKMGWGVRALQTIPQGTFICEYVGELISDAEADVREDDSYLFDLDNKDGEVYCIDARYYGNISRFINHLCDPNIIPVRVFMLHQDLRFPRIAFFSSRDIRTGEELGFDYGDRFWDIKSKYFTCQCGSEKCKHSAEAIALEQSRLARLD
#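 Using a bead-based AlphaScreen, monomethylated H3K9 product from 2 h room-temperature reactions (G9a 20 nM, peptide 500 nM, SAM 20 uM) was detected with 0.5 ug/mL rabbit anti-H3K9me1 antibody.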
# Sfp inh – blocks B. subtilis Sfp PPTase activity; Q9F4F7; Biochemical Sfp PPTase activity, qHTS; Potency, µM, inactives show largest response in the series, negative = inhibition, usual class: inhibitors; 310,000 tested, 3.5% active;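 note: the enzyme is Sfp with the accession as filed and its product quenches rhodamine fluorescence; 0% = enzyme reaction without inhibitor and -100% = no enzyme wells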
#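 With Hepes-Na pH 7.6 buffer containing 10 mM MgCl2, Sfp (15 nM) modified BHQ-2-YbbR (12.5 uM) using rhodamine-CoA (5 uM). Two reads 30 minutes apart at 525/598 nm yielded each well's rate.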
# JMJD2A Tudor – JMJD2A Tudor domain (human) inhibition | O75164 | Potency, µM (titrated, usually from 114 µM), inactives show at the top dose activity change, negative = inhibition, most hits filed as inhibitors | AlphaScreen JMJD2A-Tudor / H3K4me3 peptide binding | 390,000 tested, 4.4% active; note: % is set by controls: 0 for no effect and ±100 for the full control effect; nearly all actives have a fitted effect of over 50% in size
# PLK1 PBD inh – blocks phosphopeptide binding to human PLK1 polo-box domain. P53350. Plk1 PBD binding of FITC phosphopeptide, fluorescence polarization. Potency, µM, inactives show max response, negative = inhibition, hits mostly inhibitors. 360,000 tested, 2.8% active. AID 720504; note: series mostly up to about 57 µM; % is set by controls: 0 for no effect and ±100 for the full control effect; nearly all actives have a fitted effect of over 65% in size
# HP1b binding inh – HP1-beta chromodomain-methylated histone interaction inhibition. P83916. Potency, µM (titrated, usually from 114 µM), without a hit: at the top dose activity change, negative = inhibition, usual class: inhibitors. AlphaScreen HP1-beta / biotin-H3K9me3 peptide binding. 390,000 tested, 0.56% active; note: nearly all actives have a fitted effect of over 70% in size
# Target sequence (P83916 whole entry, looked up): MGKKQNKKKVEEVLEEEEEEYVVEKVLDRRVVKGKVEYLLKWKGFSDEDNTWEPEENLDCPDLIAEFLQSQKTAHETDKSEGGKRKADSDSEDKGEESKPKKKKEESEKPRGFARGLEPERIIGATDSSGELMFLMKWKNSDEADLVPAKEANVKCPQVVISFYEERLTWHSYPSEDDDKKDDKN
#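 AlphaScreen: HP1-beta (50 nM) preformed 30 min with biotin-H3(1-18)K9me3 peptide (50 nM) in PBS pH 7.4, 0.01% Tween-20. Compound added for 30 min at RT, then streptavidin donor/nickel chelate acceptor beads (10 ug/mL) for 30 min.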
# Numbers without * were called inactive; u = inconclusive; x = no result shown; ! = not active in a repeat; [ ] = dose if it differs, or a comment. Most compounds without a hit are left out; they make up all but 12% or so of the library. Calls come from the whole dose curve; as a rule, active = well fitted curve in the direction sought with a large enough effect; inconclusive = small, poorly fitted or top-dose-only effect, or another doubt; inactive = no such curve, though single readings can be large; an effect the other way counts as inactive or inconclusive. Potency is the fitted concentration of half-maximal effect.
SMILES,BAZ2B block,G9a inh,Sfp inh,JMJD2A Tudor,PLK1 PBD inh,HP1b binding inh
COC(=O)c1ccc(N2CCC(c3cc(-c4ccc(OC)cc4)n[nH]3)CC2)c([N+](=O)[O-])c1,u,16µM*,u,u,1%,-19%
CCN1CCN(C(=S)Nc2ccc3nc(N4CCN(CC)CC4)cc(C)c3c2)CC1,-4%,20µM*,6%,-25%,-20%,13%
Cc1ccc(NS(=O)(=O)c2cccc(C(=O)OCC(=O)NCc3ccco3)c2)cc1,56µM*,u,-22%,u,-9%,-15%
COc1cc(C)ccc1OCCSc1nnc(-c2ccc(C)cc2)o1,82%,-49%[59 µM],x,53%,x,72%
CC1CCCN(CCCNS(=O)(=O)c2cc(Br)cc3c2N(C(=O)C2CC2)CC3)C1 (configuration not stated),4%,26%[59 µM],1%,-2%,0%,24%
CCC(C)[C@H](NS(=O)(=O)c1ccc(C)cc1)C(=O)N1CCC(C(=O)N2CCC(C(N)=O)CC2)CC1 (some centres not stated),-3%[57.1 µM],x,13%,-9%,-18%,22%
COCCCN1C2=C(C(=O)CC(C)(C)C2)C(c2ccc(OC)c(OC)c2)C2=C1CC(C)(C)CC2=O,-17%,71µM*,25%,-11%,-1%,23%
O=S(=O)(Nc1nc2c(s1)CCCC2)c1ccc(Br)cc1,-3%,u,9%,-15%,-25%,11%
CC(=O)OC[C@@H]1O[C@H](C/C=N\O[C@@H]2O[C@H](COC(C)=O)[C@@H](OC(C)=O)[C@H](OC(C)=O)[C@H]2OC(C)=O)C=C[C@@H]1OC(C)=O,x,x,-5%,x,x,x
CC(=NNC(=S)N1CC2CCC(CC2)C1)c1ccncn1,x,x,x,14µM*,-12%,u
CN1C(=O)C(Cl)(Cl)C(=O)c2ccccc21,40µM*,1µM*,2.5µM*,28µM*,12µM*,-14%
CCOC(=O)[C@]12CCCC=C1N(Cc1ccco1)C(=O)[C@H](CC(=O)NCCCCc1ccccc1)C2,x,x,x,x,-8%,x
CC1(C)OC2CC3C4CC(F)C5=CC(=O)C=CC5(C)C4C(O)CC3(C)[C@]2(C(=O)CO)O1 (some centres not stated),x,-1%[2.33 µM],-5%,x,x,x
CCOC(=O)C1=C(C)NC(C)=C(C(=O)OCC)C1c1ccccc1C=CC(=O)OC(C)(C)C,x,68%[59 µM],33%,x,x,x
CC(=O)N1CCc2c(sc3c2c(=O)n(-c2ccccc2)c(=O)n3Cc2ccccc2Cl)C1,u,u,u,-23%[57.1 µM],30µM*,u
S=C(NCCCN1CCOCC1)Nc1ccc(-c2nc3ccccc3[nH]2)cc1,x,32µM*,35µM*,-19%,24µM*,-13%
CCn1c(-c2cc3c(C(F)(F)F)nn(C)c3s2)n[nH]c1=S,-4%,5.6µM*,71µM*,8.9µM*,-14%,-17%
CCCCC(=O)NC(=S)Nc1nnn(CCC)n1,71µM*,10µM*,14µM*,3.5µM*,-5%,-2%
CCOC(=O)c1ccc(Nc2cc(C)nc(C)c2C(=O)OCC)cc1,-6%,-6%[59 µM],16%,4%,-5%,49%
Cc1ccccc1C1=CCN(c2ncc(NC(=O)c3ccc(Cl)cc3)cc2C(=O)O)CC1,50µM*,u,x,79µM*,x,u
Cn1c(=O)c(=O)n(C)c2cc(NC(=O)c3cccc(F)c3)c(Cl)cc21,-16%,-2%[59 µM],x,-13%,x,17%
O=C(Nc1ccc(Cl)c([N+](=O)[O-])c1)c1ccncc1,4%,-15%[59 µM],u,-11%[57.1 µM],-15%,41%
COc1ccc(-c2nc3c(c(SCC(=O)Nc4cc(C)cc(C)c4)n2)Cc2c(CO)cnc(C)c2O3)cc1,-34%,-14%[59 µM],x,-14%,x,8%
CCN1C(=O)N[C@H](c2ccc(Br)cc2)C(C(C)=O)=C1C,3%,45µM*,89µM*!,-22%,-27%,25%
COC(=O)/C=C1\SC(=NC(=O)c2cccc(Cl)c2)NC1=O,u,3%[0.0925 µM],45µM*,-23%,u,-6%
CCC1(OC(=O)CN(C)C)C(=O)OCc2c1cc1n(c2=O)Cc2cc3c(N)cccc3nc2-1 (configuration not stated),x,x,x,16µM*,1%,-10%
CCc1ccc2oc(-c3ccc(OC)cc3)cc(=Nc3c(C)n(C)n(-c4ccccc4)c3=O)c2c1,40µM*,25µM*,79µM*,u,1%,u
S=c1[nH]nc(-c2cc(-c3ccccc3)n[nH]2)n1/N=C/c1c(Cl)cccc1Cl,79µM*,4µM*,40µM*,45µM*,u,6%
CC(=O)N[C@@H](Cc1ccc(O)cc1)C(=O)N[C@H](C(=O)N[C@@H](C)C(=O)N[C@H](C#N)CC(=O)O)C(C)C,-3%,8%[12.7 µM],x,x,x,x
CCCSc1nnc(CSc2nc(C)cc(C)n2)n1C,0%,-6%,14%,56µM*,21µM*,1%
